The results in this text go back to PubChem BioAssay AID602261 (Sanford-Burnham Center for Chemical Genomics, 2012).

Molecules are shown by their SMILES. Values joined by “and” are separate entries in the source; they are usually repeats but may differ in a detail not shown here. Equal entries are not always repeated. In all, about 360,000 compounds went through this assay and about 2,400 (0.67%) were called active.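 How the source made its calls: active means compounds whose normalised, plate-corrected inhibition of enzyme fluorescence in the single-dose primary screen is 50% or more; inactive means the rest.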 Many of the other results were omitted from the sample, so actives are more common in it than they were.

Fatty acid synthase (Homo sapiens), sequence (P49327 whole entry, looked up): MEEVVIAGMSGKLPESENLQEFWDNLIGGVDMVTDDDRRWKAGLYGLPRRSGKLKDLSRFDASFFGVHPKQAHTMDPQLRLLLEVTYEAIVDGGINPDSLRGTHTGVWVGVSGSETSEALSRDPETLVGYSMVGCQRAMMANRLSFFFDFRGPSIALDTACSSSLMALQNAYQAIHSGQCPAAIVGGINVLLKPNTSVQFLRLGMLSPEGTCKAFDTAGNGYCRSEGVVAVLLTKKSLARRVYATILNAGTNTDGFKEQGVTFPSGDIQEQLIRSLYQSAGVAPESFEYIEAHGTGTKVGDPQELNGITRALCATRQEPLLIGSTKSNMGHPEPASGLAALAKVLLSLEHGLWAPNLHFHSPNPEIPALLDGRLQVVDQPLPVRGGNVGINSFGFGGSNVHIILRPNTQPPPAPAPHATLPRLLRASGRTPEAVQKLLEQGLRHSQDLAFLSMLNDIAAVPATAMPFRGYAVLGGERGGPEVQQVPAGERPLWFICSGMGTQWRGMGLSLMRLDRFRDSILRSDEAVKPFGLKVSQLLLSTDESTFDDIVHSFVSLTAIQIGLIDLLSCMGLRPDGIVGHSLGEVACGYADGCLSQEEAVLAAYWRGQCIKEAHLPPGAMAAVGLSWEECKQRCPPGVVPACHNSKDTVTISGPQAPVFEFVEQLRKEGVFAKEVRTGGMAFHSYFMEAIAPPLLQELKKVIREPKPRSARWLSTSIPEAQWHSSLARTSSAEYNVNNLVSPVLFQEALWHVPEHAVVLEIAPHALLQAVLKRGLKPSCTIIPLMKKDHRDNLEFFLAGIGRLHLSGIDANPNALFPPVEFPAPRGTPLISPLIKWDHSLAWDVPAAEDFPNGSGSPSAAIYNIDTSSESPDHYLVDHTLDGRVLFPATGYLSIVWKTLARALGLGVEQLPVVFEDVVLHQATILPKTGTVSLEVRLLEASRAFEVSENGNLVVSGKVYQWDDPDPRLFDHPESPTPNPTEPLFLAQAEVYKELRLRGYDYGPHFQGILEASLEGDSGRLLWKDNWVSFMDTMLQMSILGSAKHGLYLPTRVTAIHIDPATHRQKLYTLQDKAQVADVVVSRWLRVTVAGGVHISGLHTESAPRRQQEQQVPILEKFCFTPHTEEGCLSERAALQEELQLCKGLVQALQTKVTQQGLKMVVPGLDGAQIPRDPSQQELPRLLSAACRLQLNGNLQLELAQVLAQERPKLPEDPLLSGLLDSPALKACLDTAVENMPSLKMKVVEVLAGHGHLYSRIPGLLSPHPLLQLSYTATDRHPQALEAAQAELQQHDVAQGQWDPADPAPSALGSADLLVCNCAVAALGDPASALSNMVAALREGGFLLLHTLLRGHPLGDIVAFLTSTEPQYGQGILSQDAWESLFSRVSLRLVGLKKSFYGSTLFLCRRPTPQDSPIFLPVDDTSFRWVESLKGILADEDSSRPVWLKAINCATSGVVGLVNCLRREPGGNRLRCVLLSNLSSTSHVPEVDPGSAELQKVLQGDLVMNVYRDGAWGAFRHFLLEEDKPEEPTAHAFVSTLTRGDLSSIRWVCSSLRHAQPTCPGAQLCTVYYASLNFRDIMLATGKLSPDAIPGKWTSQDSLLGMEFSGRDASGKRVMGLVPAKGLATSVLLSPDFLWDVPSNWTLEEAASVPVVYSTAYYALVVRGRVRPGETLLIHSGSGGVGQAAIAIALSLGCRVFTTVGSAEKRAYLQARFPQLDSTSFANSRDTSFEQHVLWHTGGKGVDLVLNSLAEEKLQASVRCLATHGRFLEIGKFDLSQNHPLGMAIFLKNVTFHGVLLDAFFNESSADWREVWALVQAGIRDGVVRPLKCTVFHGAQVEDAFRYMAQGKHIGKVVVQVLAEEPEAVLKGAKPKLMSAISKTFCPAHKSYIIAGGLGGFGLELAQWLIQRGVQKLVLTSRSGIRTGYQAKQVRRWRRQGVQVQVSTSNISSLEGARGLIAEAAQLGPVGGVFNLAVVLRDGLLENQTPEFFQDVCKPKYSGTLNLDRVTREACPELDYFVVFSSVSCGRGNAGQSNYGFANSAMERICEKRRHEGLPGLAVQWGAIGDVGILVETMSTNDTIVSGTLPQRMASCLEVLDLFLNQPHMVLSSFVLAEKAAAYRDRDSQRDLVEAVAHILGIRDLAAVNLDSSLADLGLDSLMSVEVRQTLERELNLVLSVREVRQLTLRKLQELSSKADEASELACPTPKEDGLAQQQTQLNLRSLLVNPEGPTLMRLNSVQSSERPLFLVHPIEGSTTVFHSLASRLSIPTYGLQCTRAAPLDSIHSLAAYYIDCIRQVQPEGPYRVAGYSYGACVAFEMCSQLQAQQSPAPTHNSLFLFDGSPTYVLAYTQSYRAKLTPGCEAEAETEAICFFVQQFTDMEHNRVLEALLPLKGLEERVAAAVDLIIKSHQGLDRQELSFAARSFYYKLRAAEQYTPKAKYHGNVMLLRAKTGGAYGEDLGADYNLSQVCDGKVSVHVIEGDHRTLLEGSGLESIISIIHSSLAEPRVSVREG

This assay addresses Fatty acid synthase (Homo sapiens) (UniProt P49327). As to the kind of experiment: inhibition of human FAS-TE enzyme activity – biochemical, fluorescence intensity, uHTS, primary screen (AID 602261).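 Further: 0% = DMSO with enzyme and 100% = substrate without enzyme.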 Conditions: recombinant FAS-TE, OMFH fluorogenic substrate, fluorescence endpoint; at 15 µM; hits give high values.
In general, inhibition refers to the change of the read-out against control, counted positive when it falls. As for `Cc1ccc(C(=O)N/C(=C\c2cn(C)c3ccccc23)C(=O)N2CCN(C)CC2)cc1`, the inhibition was -5% (inactive). Take `Cc1ccc(N2C(=O)C3C(c4ccccc4)(C2=O)C3(c2ccccc2)c2ccccc2)cc1` (stereo not given): the inhibition was 80.8% (active). As to `CCCCCCN1CCN(C2CN(Cc3cn(Cc4ccc(F)cc4)nn3)S(=O)(=O)C2)CC1` (stereo not given), the inhibition is -7.8% (inactive). For the compound `Cc1ccc(S(=O)(=O)NCC(=O)N(CC(=O)NCC2CCCO2)c2cccc(F)c2)cc1` (stereo not given), the inhibition is -4.4% (inactive). Regarding `Cc1cccc([C@@H]2[C@@H]3C(=O)N(Cc4ccccc4)C(=O)[C@@H]3[C@]3(C)C(=O)N(c4ccc(Br)cc4)C(=O)N23)c1`, the inhibition was 39.4% (inactive).

Regarding `CCc1ccc(C(=O)CSc2nnc(C)c(=O)[nH]2)cc1`, the inhibition is -4.7% (inactive). With `Cc1cccc(CS(=O)(=O)c2ncc(Cl)c(C(=O)Nc3ccc(F)cc3)n2)c1`, the inhibition is 56.5% (active).

Turning to `COc1ccc(Br)c(Cn2c(C)c(C(=O)NCc3cccs3)sc2=O)c1`, the inhibition is 19.7% (inactive). On to `Cc1nnc(SCc2ccc(C(=O)c3ccc(Cl)cc3)o2)n1-c1ccccc1`, for which the inhibition is 2.7% (inactive). In the case of `CC1(c2ccccc2Cl)NC(=O)N(CC(=O)NC(=O)NCc2ccco2)C1=O` (stereo not given), the inhibition is -2.3% (inactive). For `Cc1noc(C)c1NC(=O)Nc1cccc2c1O[C@H](CN(C)C(=O)Nc1ccccc1)[C@@H](C)CN([C@H](C)CO)C2=O`, the inhibition was 55.4% (active). As to `CSCCC(NC(=O)COc1ccccc1)C(=O)OCC(=O)c1cc2ccccc2o1` (stereo not given), the inhibition was 70.7% (active). In the case of `S=c1[nH]c2ccccc2c2ccccc12`, the inhibition was -0.9% (inactive). On to `COCCNC(=O)CSc1nc2c(n1-c1ccccc1)CCCC2`, for which the inhibition was -7.1% (inactive).

On to `CC1CCN(C(=S)c2cccc(O)c2)CC1`, for which the inhibition was -0.1% (inactive).

For `COc1ccc2[nH]c3c(c2c1)CCN1C(=O)C(CC(=O)NCCCN(C)C)C[C@H](C(=O)N2CCOCC2)[C@@]31CCC1CCCC1` (stereo not given in full), the inhibition is 43.3% (inactive). For the compound `COc1cc2c(=O)n(C)c3ccccc3c2cc1OC`, the inhibition was -3.2% (inactive).

For `Cc1ccc(C(=O)N/C(=C\c2cn(S(=O)(=O)N(C)C)c3ccccc23)C(=O)N2CCCC2)cc1`, the inhibition is 86.5% (active).

In the case of `Cn1ncc2c(NNC(=O)Cc3cccc4ccccc34)ncnc21`, the inhibition is -10.1% (inactive). The same measure for `Cc1ccccc1-n1nnnc1SCCCC(=O)c1ccc(F)cc1`: 19.4% (inactive); for `COc1ccc(S(=O)(=O)N2CCCCC2)cc1NC(=O)c1cc([N+](=O)[O-])ccc1N1CCOCC1`: 86.5% (active). In the case of `CC(C)c1ccc(C(=O)OC2CCOC2=O)cc1` (stereo not given), the inhibition is -2.3% (inactive). As for `COc1ccc(S(=O)(=O)N2CCOCC2)cc1NC(=O)COc1ccccc1`, the inhibition was 2.1% (inactive).

Take `COc1cccc(CNS(=O)(=O)c2cc3c(cc2C)n(C)c(=O)c(=O)n3C)c1`: the inhibition is -4.2% (inactive). Regarding `CN(C)c1ccc(S(=O)(=O)NCC(=O)NCC2CCCCC2)cc1[N+](=O)[O-]`, the inhibition is 5.2% (inactive).

`CCOC(=O)c1ccc(NC(=O)c2nc[nH]c2C(=O)N[C@@H](CCCCNC(=O)OC(C)(C)C)C(=O)OC(C)(C)C)cc1`: the inhibition is 85.2% (active). With `CCCCCOC(=O)c1ccc(N2C(=O)C3C4C=CC(C4)C3C2=O)cc1` (stereo not given), the inhibition is 83.5% (active). As for `Cc1ccc(-c2noc(CSc3nnc(-c4cccs4)n3C)n2)cc1`, the figure is -14.2% (inactive). On to `CCOC(=O)c1cc(-c2ccc(F)cc2)n(CC(=O)NCc2ccccn2)c1C`, for which the inhibition is -7.6% (inactive).

`CCC(C)(C)NC(=O)c1cc([N+](=O)[O-])ccc1N1CCCCC1`: the inhibition is 9.2% (inactive). For `Cc1ccc(Cl)c(OCC(=O)NN2CCN(C)CC2)c1`, the inhibition is -5.7% (inactive). As for `COC(=O)c1sc2[nH]c(=S)n(N)c(=O)c2c1C`, the inhibition was -6.3% (inactive). As for `Nc1cc(OC(=O)c2ccccc2Br)nn1S(=O)(=O)c1ccccc1`, the figure is 5.4% (inactive); as for `CC(=O)c1sc(N)nc1C`, -11.2% (inactive) and -7.8% (inactive). With `N#CCC(=O)N/N=C/c1ccc(SCC(=O)Nc2ccccc2)o1`, the inhibition is -2.5% (inactive). In the case of `CCCOc1ccc(/C(O)=C2/C(=O)C(=O)N(CCN(C)C)C2c2ccc(OC)c(OC)c2)cc1` (stereo not given), the inhibition is -4.4% (inactive). On to `COc1ccccc1CNS(=O)(=O)CC12CCC(CC1=O)C2(C)C` (stereo not given), for which the inhibition is 2.9% (inactive). With `COc1ccc(NS(=O)(=O)c2cc(NC(=O)/C=C/c3cc(OC)c(OC)c(OC)c3)ccc2N2CCCCC2)cc1`, the inhibition is 50.6% (active). Take `C[C@H](NC(=O)c1nc[nH]c1C(=O)N[C@@H](C)C(=O)OC(C)(C)C)C(=O)OC(C)(C)C`: the inhibition is -7% (inactive).

With `COc1ccc([N+](=O)[O-])cc1NC(=O)COC(=O)/C=C/c1ccco1`, the inhibition is 71.2% (active). Consider `Cc1ccc(CNC(=O)C2CC(c3ccccc3[N+](=O)[O-])=NO2)o1` (stereo not given), for which the inhibition is -5.1% (inactive). Regarding `Cc1ccc2c(c1)-c1c(ssc1=S)C(C)(C)N2C(=O)CN1C(=O)c2ccccc2C1=O`, the inhibition is 52.2% (active).

Take `Cn1c(=O)n(C)c2cc(NS(=O)(=O)c3ccc(F)cc3)ccc21`: the inhibition was -7.3% (inactive). Take `CCCCCN(C(=O)CCC(=O)OCC(=O)NC1CCC(C)CC1)c1c(N)n(CCCC)c(=O)[nH]c1=O` (stereo not given): the inhibition is -3.8% (inactive). Regarding `O=C(c1cnccn1)N1CCN(S(=O)(=O)c2cccc(Cl)c2)CC1`, the inhibition is -6.3% (inactive). As for `O=C(Cc1ccc([N+](=O)[O-])cc1)NCCc1ccc2c(c1)OCO2`, the inhibition was 18.8% (inactive). Consider `CCc1ccc([C@@H]2CC(=O)[C@@H]3CN(S(=O)(=O)c4ccc(C)cc4)[C@H](c4ccc(Cl)cc4)C[C@@H]3N2S(=O)(=O)c2ccc(C)cc2)cc1`, for which the inhibition was 12.7% (inactive). On to `O=[N+]([O-])c1ccc(CN2CC(N3CC=CC3)CS2(=O)=O)cc1` (stereo not given), for which the inhibition is -9.2% (inactive). In the case of `O=C(NCc1ccco1)c1ccc(CS(=O)(=O)Cc2ccc(F)cc2)o1`, the inhibition is -5.6% (inactive). For the compound `O=C1c2cccc(OCC(=O)N3N=C(c4cccs4)CC3c3ccc(F)cc3)c2CCN1Cc1ccccc1` (stereo not given), the inhibition was 30.6% (inactive). On to `O=C(Nc1ccccc1)c1nnsc1S(=O)(=O)c1ccc(Cl)cc1`, for which the inhibition is 69.7% (active). `O=C(NCc1ccco1)/C(=C/c1cccc([N+](=O)[O-])c1)NC(=O)c1ccco1`: the inhibition was 38.7% (inactive). On to `CCOc1ccc2[nH]c(=S)sc2c1`, for which the inhibition was -1.4% (inactive). For `Cc1cccc(CSc2nc3c(c(=O)n2C)SCC3)c1`, the inhibition is 12.5% (inactive). The same measure for `O=C(/C=C/c1cccc([N+](=O)[O-])c1)OCC(=O)N1CCOCC1`: -3.4% (inactive); for `O=C1[C@H]2[C@@H](c3ccc(F)cc3)N3C(=O)N(c4ccc(C(F)(F)F)cc4)C(=O)[C@@]3(Cc3ccccc3)[C@H]2C(=O)N1C1CCCCC1`: 91.3% (active).

As for `COCCn1c(CN2CCC(Cc3ccccc3)CC2)nc2c1c(=O)n(C)c(=O)n2C`, the inhibition was 53.4% (active). Turning to `Cc1ccc(S(=O)(=O)/N=C(/Nc2ccc3[nH]c(=O)[nH]c3c2)c2ccccc2)cc1`, the inhibition was -11.9% (inactive). As for `O=C(Nc1nnc(SCc2c(Cl)cccc2Cl)s1)C1CCCO1` (stereo not given), the figure is 0.2% (inactive). `CN(C(=O)c1ccc(NC(=O)Cc2cccc(NC(=O)C3CCN(C(=O)c4ccccc4)CC3)c2)cc1)C1CC1`: the inhibition was -9.5% (inactive).

Consider `N#CCCN(C(=O)COC(=O)C1CCN(c2ccc(C(F)(F)F)cn2)CC1)c1ccc(F)cc1`, for which the inhibition was 18.7% (inactive). With `CCN1CCCC1CNC(=O)c1ccc2c(c1)NC(=O)/C(=C\c1ccccc1F)S2` (stereo not given), the inhibition is -6.6% (inactive).

On to `Cc1cc(C(=O)OCC(=O)Nc2ccccc2Cl)c(C)o1`, for which the inhibition was 7.5% (inactive). On to `O=S(=O)(c1ccc(F)cc1)N1CC=C(c2ccccc2)CC1`, for which the inhibition was 27.5% (inactive). With `C=C(Cl)COC(=O)C1C2C=CC(C2)C1C(=O)O` (stereo not given), the inhibition was -6.6% (inactive). With `CCOc1cc(/C=N/NC(=O)OC)ccc1OCCSc1ccc(Cl)cc1`, the inhibition is -4.3% (inactive). As to `CCOC(=O)Nc1ccc(S(=O)(=O)N(C)C(C)C)cc1`, the inhibition is -3.7% (inactive). Regarding `CCCc1nc2scc(-c3ccc(C)cc3)c2c(=O)n1N`, the inhibition is -1.6% (inactive). As for `CCOC(=O)C1=CN(Cc2ccc(Br)cc2)S(=O)(=O)NC1C` (stereo not given), the figure is 9.4% (inactive); as for `COc1ccc(-c2csc3nc(-c4ccccc4F)oc(=O)c23)cc1OC`, 65.3% (active); as for `Cc1cccc(C(=O)N2CCN(S(=O)(=O)N3CCCCC3)CC2)c1`, -2.1% (inactive). Turning to `Cc1cccc(N=C2SC(C)CN2C(=O)CN2C(=O)NC3(CCCC3)C2=O)c1` (stereo not given), the inhibition is 3.9% (inactive). The same measure for `CC(C)(C)OC(=O)NCCCCCNC(=O)c1[nH]cnc1C(=O)Nc1nccs1`: -15.7% (inactive); for `CCN1CCN(c2ccc([N+](=O)[O-])cc2C(=O)c2ccc(Cl)cc2)CC1`: 24.4% (inactive). On to `Cc1cc(C)c2c(=O)n3c(nc2c1)C(CC(C)C)NC(=O)c1cc2ccccc2cc1-3` (stereo not given), for which the inhibition is 2.3% (inactive).

Take `Cc1ccc(NC(=O)CSc2nnc(CNC(=O)c3ccccc3F)o2)cc1`: the inhibition is -4.2% (inactive). Turning to `CC(C)CC(=O)c1c[nH]c(C(=O)NCc2ccccc2)c1`, the inhibition was -3.6% (inactive).

On to `Cc1cc(S(=O)(=O)N2CCOCC2)ccc1OCC(=O)N1CCOCC1`, for which the inhibition was -2.5% (inactive). For `Brc1ccccc1/C=N/Nc1nc2ccccc2o1`, the inhibition was -4.3% (inactive). For the compound `CC1(C)Cc2nc3sc4c(SCC(=O)NC(c5ccccc5)c5ccccc5)ncnc4c3cc2CO1`, the inhibition was -7.6% (inactive). Regarding `COc1ccc(C(c2nnnn2Cc2cccs2)N2CCN(c3ccccc3)CC2)cc1OC` (stereo not given), the inhibition was 14.2% (inactive). Consider `O=C(Nc1cccc([N+](=O)[O-])c1)N1CCc2ccccc2C1`, for which the inhibition is 52.5% (active). Take `COc1cccc(-c2noc(C3CCCN(C(=O)c4ccc(F)cc4)C3)n2)c1` (stereo not given): the inhibition was -3.3% (inactive). The same measure for `COc1ccc([N+](=O)[O-])cc1NCC(=O)c1ccc(C)cc1`: 11.8% (inactive).

For `COC(=O)CN(c1cccc(C(C)=O)c1)S(C)(=O)=O`, the inhibition is -7% (inactive). As for `Cc1nn(Cc2ccc(F)cc2)c(C)c1NC(=O)c1noc2c1CCc1ccccc1-2`, the inhibition is 17.6% (inactive). Turning to `COc1ccc(C2Nc3ccccc3C(=O)N2c2ccc(Cl)cc2)cc1Cn1cc([N+](=O)[O-])cn1` (stereo not given), the inhibition was 69.9% (active). With `COc1ccc(C(=O)NC(=S)N2CCCCC2c2cccnc2)cc1OC` (stereo not given), the inhibition is -3.7% (inactive). For the compound `CCNC(=O)NNC(=O)C1CC(c2cccs2)=NO1` (stereo not given), the inhibition is -1.4% (inactive).

For `CCN1C(=O)[C@H]2[C@@H](c3ccc(-c4ccc(F)cc4)cc3)N[C@@](Cc3ccccc3)(C(=O)OC)[C@H]2C1=O`, the inhibition was 65.3% (active).
